Here are results for 66 compounds from PubChem BioAssay AID588334 (Broad Institute, 2011).

Out of some 300,000 compounds screened, about 2,300 (0.77%) were called active. What follows is part of a selection rich in actives, with near analogues and random picks from the rest. A number with no mark means an inactive call.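 Rule for the calls: active = mean activation of at least 80% with every replicate also reaching 80%; inconclusive = mean reaches 80% but some replicate falls short; inactive = the rest.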

This assay is described as follows: MITF-driven TRPM1 luciferase induction in melanoma cells – cell-based, SK-MEL-5, single point, primary screen (AID 588334).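 Note: 0% = neutral control wells and 100% = parthenolide positive control wells.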 The conditions noted are these: SK-MEL-5 TRPM1-promoter luciferase, 24 h; at 12.5 µM; active compounds read high; % of positive control, neutral wells = 0.
On to `O=C(CSc1nnc(-c2ccco2)n1CC1CCCO1)c1ccccc1` (stereo unspecified), for which the activation is 5.67%. Consider `COC(=O)c1ccc(NCC(=O)c2ccccc2)cc1`, for which the activation is 146% (active).

For the compound `C=CCC[C@H](Cc1ccc(F)cc1)C(=O)OC[C@@H](NC(=O)[C@@H](CC=C)CC(=O)N[C@H](CO)Cc1ccccc1)C(C)(C)C`, the activation was -0.905%. On to `COc1ccc(C(=S)Nc2ccccc2)cc1`, for which the activation is 33.5%. As to `COc1ccc(-c2noc(CCC(=O)N3CCN(c4cccc(C)c4)CC3)n2)cc1`, the activation is 0.066%.

As for `CC(=O)c1cnc(-c2ccccc2)s1`, the activation is 13.4%.

As to `O=C(NCCC1=CCCCC1)c1ccc(-n2cncn2)cc1`, the activation was 83.6% (active). With `O=C(CN1CCN(c2ccccn2)CC1)N1CCc2ccccc21`, the activation was 19.8%. With `COc1ccc(Cn2cc(CN3CCS(=O)(=O)N(Cc4ccc(-c5cccc(Cl)c5)cc4)C(C)C3=O)nn2)cc1` (stereo unspecified), the activation was 0.982%. With `C/C(=C\C(=O)c1cccnc1)Nc1ccc(C)c(C)c1` the figure was 104% (active); with `O=C1c2ccccc2C(=O)N1CCCCCCN1C(=O)c2ccccc2C1=O`, -10.4%. Then `N#CCc1c[nH]c2ccc([N+](=O)[O-])cc12`, with 11.4%; and `Cc1ccc(OCCNC(=O)c2cccc(S(=O)(=O)N3CCN(Cc4ccccc4)CC3)c2)cc1`, with -0.856%. In the case of `O=C(NCCC1=CCCCC1)C1CCN(Cc2cnn(-c3ccccc3)c2-n2cccc2)CC1`, the activation was 11.4%. `CCOc1ccccc1/C=N/Nc1nc2ccccc2o1`: the activation is 13.3%. Turning to `Cc1cc(C(=O)N/N=C/c2ccccc2[N+](=O)[O-])c(C)o1`, the activation is 84.3% (active). On to `O=C(O)c1ccc(S(=O)(=O)c2ccccc2)s1`, for which the activation was -11%.

In the case of `O=C(c1noc2c1CCCC2)N1CCc2ccccc2C1`, the activation was 127% (active). With `COc1ccc([C@H]2CC(=O)C=C(c3ccc(C)cc3)C2)cc1`, the activation is 18.7%. With `COc1cccc(C(=O)CC(=O)C(=O)Nc2ccc([N+](=O)[O-])cc2C)c1`, the activation was 0.189%.

As to `CCN1CCC(O)(/C=C/c2ccc(C)cc2)C(C(=O)/C=C/c2ccc(C)cc2)C1` (stereo unspecified), the activation is -75.9%. `COc1ccc(-c2nnc3ccc(SCc4ccccc4)nn23)cc1`: the activation was -5.03%. Regarding `CCCn1nnc2sc3c(c2c1=O)CCC(C)C3` (stereo unspecified), the activation is 99.2% (active). Then `COC(=O)c1ccc(NC(=O)Nc2ccc(C)cc2)cc1`, with 25.4%; and `O=C(NC(=S)NC1CCCCC1)c1ccc(Cl)cc1`, with 138% (active).

On to `Cc1ccc(NC(=O)Nc2ccc3oc(C)nc3c2)cc1`, for which the activation is 92.6% (active). As for `CCCCNc1c(-c2ccc(OC)c(Sc3ccc(OC)cc3)c2)nc2ccc(Cl)cn12`, the activation was 4.02%. With `COC(=O)c1cc(NC(=O)C2C3C=CC(C3)C2C(=O)O)cc(C(=O)OC)c1` (stereo unspecified) the figure was 14.6%; with `COCCCNC(=S)NC(=O)c1ccccc1`, 17.9%.

Consider `CCN(CC)S(=O)(=O)c1cccc(NC(=O)c2ccc(S(=O)(=O)N3CCCC3)cc2)c1`, for which the activation is -10.8%.

Turning to `O=C(COC(=O)c1cccs1)NCc1cccs1`, the activation is 3.86%. Regarding `Cc1c(NC(=O)c2cc(-c3ccc(Br)cc3)on2)c(=O)n(-c2ccccc2)n1C`, the activation was 6.12%. As to `Cc1nc2cc(NC(=O)NC3CC3)ccc2n1C`, the activation is 13.8%. Consider `CCOC(=O)c1ccccc1NC(=O)CSc1nc2c(sc(=S)n2CC)c(=O)[nH]1`, for which the activation is 1.55%.

Turning to `Cn1c(SCc2c(F)cccc2Cl)nnc1-c1cnccn1`, the activation was 90.4% (active). Regarding `Nc1cc2c(cc1Br)-c1ccc(F)cc1C2=O`, the activation is 7.07%. As for `Brc1ccc(CSc2ccc(-c3ccco3)nn2)cc1`, the activation was 71.9%. In the case of `O=C(COC(=O)c1ccccc1)c1ccc2c(c1)OCCO2`, the activation is 17.6%.

On to `CCOC(=O)c1nc(Nc2ccc(C(=O)OC)cc2)c2ccccc2n1`, for which the activation was 8.95%. Consider `c1ccc(CSc2nnc(-c3ccco3)n2Cc2ccccc2)cc1`, for which the activation is 94.3% (active).

On to `CCCCOc1ccc(-c2nnc(-c3ccco3)o2)cc1`, for which the activation is 30.3%. As to `CC1CCc2c(sc3nc4n(c(=O)c23)CCS4)C1` (stereo unspecified), the activation is 73.6%. For `Clc1ccc(-c2csc(-c3ccncc3)n2)cc1`, the activation is 33.5%.

Turning to `CN1CCOC1c1ccc(C2OCCN2C)cc1` (stereo unspecified), the activation was -9.68%.

Regarding `CCC(CO)Oc1cc(NCc2ccccc2)c2ncn(C3CCCC3)c2c1` (stereo unspecified), the activation was 9.77%. With `O=C(Cc1ccc(NC(=O)C2CCCN(C(=O)C3CCCCC3)C2)cc1)Nc1cccc(C(=O)N2CCCCC2)c1` (stereo unspecified), the activation was 2.88%. With `CN(C)c1cc[n+](Cc2ccccc2)cc1`, the activation was -11.3%.

Regarding `Cc1ccc(C(=O)Oc2coc(CSc3nnc(NC(=O)c4cccs4)s3)cc2=O)cc1C`, the activation is 0.796%. Consider `COc1ccc(C(=O)NC(=S)NC2CCCCC2)cc1`, for which the activation was 73.7%. With `NC(=O)C1(Nc2ccc(-c3ccccc3)cc2)CCCC1` the figure was 5.06%; with `CCc1c(C)c2ccc(OC3CCCCC3=O)cc2oc1=O` (stereo unspecified), 92.6% (active).

`Nc1c(C(=O)Nc2ccc3c(c2)OCCO3)nnn1Cc1ccccc1`: the activation is 81.1% (active). Regarding `Cn1c(-c2ccc(C(F)(F)F)cc2)cc2onc(-c3ccccc3)c2c1=O`, the activation was 126% (active). Then `COC(=O)c1ccc(NCc2cc(O)ccc2O)cc1`, with 3%. Then `O=C(O)C1CCCCC1C(=O)Nc1ccc(Cl)cc1` (stereo unspecified), with 20.2%; and `CN(C)C(=O)CCc1ccc2c3c([nH]c2c1)[C@]1(CCc2ccccc2)[C@@H](C(=O)N2CCCCC2)C[C@H](CC(=O)NCCC2=CCCCC2)C(=O)N1CC3`, with -16.1%.

With `CNN/C(N=Cc1ccc([N+](=O)[O-])s1)=N\S(=O)(=O)c1cc(C)c(Cl)cc1SCc1ccccc1`, the activation was -22.7%. Turning to `COc1ccc(-c2ccc3c(c2)C2CC3CCN2CCC#N)cc1` (stereo unspecified), the activation was 0.239%.

For the compound `COc1ccc(-c2nnc(SCc3cccnc3)o2)cc1`, the activation is 72%. Consider `Fc1cccc(Cl)c1CSc1ccc(-c2ccco2)nn1`, for which the activation is 93.7% (active). As for `CCOC(=O)C1CCCN(C(=O)C2CCN(S(=O)(=O)c3ccc(Cl)c(C(F)(F)F)c3)CC2)C1` (stereo unspecified), the activation is -3.48%. With `CC(=O)OCC1(O)CC23CCC4c5ccoc5CCC4(C)C2CCC1C3` (stereo unspecified) the figure was -8.62%; with `CCN(CC)CCCC(C)n1c2nc(=O)[nH]c(=O)c-2nc2cc(Cl)ccc21` (stereo unspecified), -84%. With `O=C(NN=Cc1ccc([N+](=O)[O-])cc1)C1CC1` the figure was 17.3%; with `COC(=O)c1ccc(Nc2ncnc3sccc23)cc1`, 93.3% (active); with `CC(=O)Nc1cccc(-c2csc(Nc3cccc(C)n3)n2)c1`, 137% (active).
